Assay results reported in ChEMBL document CHEMBL3988442, “University of Dundee, Small-Polar-MMV Screening Library” (2021).
Screen size: about 48,000 compounds; about 13,000 (27%) showed an effect of 50% or more. The list shows a part of the results.

What follows are compounds tested on Wolbachia pipientis (assay: Anti-Wolbachia Cell-Based Screen). Conditions: 5 µM.
Assay type: functional
Set-up: scale not given: in the data most compounds retested in dose-response had high values

| SMILES | Percent Effect |
| --- | --- |
| Cc1noc([C@@]23CCO[C@@H]2CCN(CC2CCOCC2)C3)n1.O=C(O)C(F)(F)F | -22.2% |
| Cc1cccc2ncnc(N3CCOC(C)C3)c12 (centres undefined) | 0.1008% |
| Cc1ccc(-c2ccnc(NC(C)c3c(C)n[nH]c3C)n2)c(C)n1 (centres undefined) | 5.666% |
| COc1ccc(-n2c(COC(C)C)n[nH]c2=O)cc1 | 8.862% |
| CN1CC(C(=O)NCc2ccc(OCc3cccnc3)cc2)CC1=O (centres undefined) | -2.56% |
| CCN1CCN(Cc2ccnc(-c3cccnc3)n2)CC1.O=C(O)CC(O)(CC(=O)O)C(=O)O | -7.954% |
| O=C(NCc1nc(NC2CCCC2)c2cc(Cl)ccc2n1)c1cncs1 | -2.993% |
| COc1coc(C(=O)Nc2nc(-c3cccnc3)cs2)cc1=O | 125.3% |
| CN(Cc1ccccc1NCc1cscn1)C(=O)c1cccs1 | -0.6624% |
| CC(C(=O)Nc1ccc(N2CCCC2)nc1)n1cncn1 (centres undefined) | -0.2792% |
| COCCCN1C(=O)CC[C@H]2CN(Cc3ccc4occc4c3)CC[C@H]21 | -8.694% |
| O=c1[nH]c2ccccc2cc1CN(Cc1ccccn1)CC1CCCO1 (centres undefined) | 7.522% |
| N#Cc1ccccc1OCCN1CCN(C(=O)C2CCCC2)CC1 | -2.024% |
| CN1CC2(CCN(C(=O)COc3ccc(Cl)cc3Cl)CC2)OC1=O | -5.539% |
| CC(C)Nc1nc2c(cc1C(=O)NCC1CC1)CCNCC2.O=C(O)C(F)(F)F.O=C(O)C(F)(F)F | -11.9% |
| CN(Cc1cc2c(cc1OC(F)F)OCO2)Cc1nccn1C | -0.8901% |
| CC(C)c1nnc(NC(=O)CN2C(=O)c3ccccc3NC2C(C)C)s1 (centres undefined) | 94.59% |
| Cc1cn2nc(N3CCCC3Cn3nc(C)nc3C)sc2n1 (centres undefined) | 128.5% |
| OCC1(O)CCCN(Cc2noc(-c3ccccc3)n2)C1 (centres undefined) | 97.27% |
| COc1cccc(N2CCN(Cc3cc(C)cc(F)c3)CC2=O)c1 | 130.9% |
| Cc1nn(C)cc1-c1ccnc(N2CCSCC2)n1 | -11.35% |
| Cc1nc(NC(=O)OC(C)(C)C)sc1C(N)=O | 1.161% |
| O=C(NCC1CC1)c1cc2c(s1)CCN2c1ncccn1 | 107.3% |
| CC(C)OCCS(=O)(=O)N1CCN(Cc2cccn2C)CC1 | -8.582% |
| CN(Cc1ccccc1)CC(C)(C)NC(=O)c1cnccn1 | 4.118% |
| Cc1ccccc1-n1cnc(Cl)c1C(=O)O | 65.1% |

| SMILES | Percent Effect |
| --- | --- |
| CC(C)(C(=O)NCC1CC1)c1ccccc1F | -12.8% |
| CC(NC(=O)COCC(F)(F)F)c1nnc2n1CCCCC2 (centres undefined) | 88.58% |
| O=C(c1cc(Br)ccc1Cl)N1CCN(Cc2ccco2)CC1 | 8.904% |
| CNC(=O)[C@@H]1COC[C@H]2CN(C(=O)c3cccc(OC)c3)C[C@H]21 | 4.207% |
| CC(=O)N1CCC2(C1)c1ccccc1S(=O)(=O)N2CCC(C)C (centres undefined) | 83.1% |
| N#Cc1cc2c(=O)n(CC(O)c3cccc(O)c3)ccc2[nH]c1=O (centres undefined) | -10.2% |
| C[C@@H](NC(=O)c1cnccn1)c1c(-c2ccc(Cl)cc2)noc1C(=O)O.Cl | -1.348% |
| CCNC(=O)NC(=O)CSC(C)c1c(F)cccc1F (centres undefined) | 4.576% |
| Cc1cc2cc(CNC3CCN(S(C)(=O)=O)CC3)oc2cc1C | -4.149% |
| C=C(C)COc1ccccc1C(=O)NCCCc1nnn[nH]1 | 115.9% |
| Cc1nc(C(C)C)sc1C(=O)N1CCC(N2CCSCC2)CC1 | 96.22% |
| CC(C)c1nc(C2CCCN2C(=O)c2ccc3nncn3c2)no1 (centres undefined) | -6.434% |
| COc1ccc2c(c1)OCC(Cc1ccc(N)cn1)C2 (centres undefined) | -6.73% |
| CCN(CC(=O)NC)C(=O)Cc1csc(C(C)C)n1 | -3.04% |
| CNc1cc(C)nc(-c2cc(NC3CCNCC3)nc3[nH]ccc23)n1 | 81.74% |
| N[C@@H]1CC[C@H](C(=O)NCCn2cc(Cl)cn2)C1 | -5.887% |
| Cn1cc(N2C[C@@H]3CN(S(=O)(=O)C4CC4)C[C@@H]3C2=O)cn1 | -1.09% |
| CCOc1ccc(Cl)cc1CNCCCn1ccnc1 | -4.437% |
| O=C(NC1CC1)[C@@]12CCO[C@@H]1CCN(Cc1ccc3c(c1)OCO3)C2.O=C(O)C(F)(F)F | 117% |
| CC(C)CN1CC2(CCN(C(=O)C3CNC(=O)N3)CC2)CC1=O (centres undefined) | -19.59% |
| CC(=O)Nc1ccc(OCc2noc(C(=O)N3CCCC3)n2)cc1 | 120.5% |
| CC(C)COCCC(=O)Nc1c(-c2ccc(F)cc2)ncn1C | 34.39% |
| CCOC(C)c1noc(CN2CCN(Cc3ccno3)CC2)n1 (centres undefined) | -9.724% |
| Cc1nc(CN2CCOC(c3ccc(Cl)cc3)C2)oc1C (centres undefined) | -15.43% |
| CS(=O)(=O)N1CCN(Cc2ccc(F)cc2Br)CC1 | 0.07282% |
| CS(=O)(=O)c1ccc(CNC(=O)N2CCC(c3ccccc3)CC2)cc1 | -1.969% |

| SMILES | Percent Effect |
| --- | --- |
| Cc1ccnn1-c1ccc(C(=O)N2CCN(c3cnccn3)CC2)cc1 | 15.98% |
| O=C(O)C(F)(F)F.O=C(c1ccoc1)N1C[C@@H]2OCCN(c3ncccn3)[C@@H]2C1 | 85.6% |
| CC(=O)c1cn(CC(=O)N2CCC(O)(CO)CC2)c2ccccc12 | -13.61% |
| CCN(Cc1ccc2c(c1)OCO2)Cc1nc(C)no1 | 5.817% |
| CN(C)CC1CSCCCN1C(=O)Nc1ccc(C(C)(C)C)cc1 (centres undefined) | -13.3% |
| CCCc1noc(CCC(=O)N2CCN(C)CC2c2ccccc2)n1 (centres undefined) | 7.741% |
| COc1ncccc1C(=O)N1CCCC(c2cc(C)[nH]n2)C1 (centres undefined) | -2.172% |
| O=C1[C@H]2CN(S(=O)(=O)c3cccs3)C[C@H]2CN1CC1CC1 | -15.27% |
| O=C(O)C(F)(F)F.O=C1CC(c2ccccc2)C2(CCN(CC3CC3)CC2)N1 (centres undefined) | -11.51% |
| O=S1(=O)COCCN1Cc1ccc(F)c(C(F)(F)F)c1 | 116.1% |
| O=C(NCC1CCOC1)c1cc(-c2ccc(Cl)cc2)n[nH]1 (centres undefined) | -17.32% |
| Cc1ccc(N2CC3(COCCN(Cc4nccs4)C3)OCC2=O)s1.O=C(O)C(F)(F)F (centres undefined) | -2.22% |
| Cc1nc(CN(C)C(=O)c2cc(C)sc2NC(=O)C(C)(C)C)no1 | -2.602% |
| Cn1ccnc1CCNS(=O)(=O)c1ccc(Br)cc1 | -0.8619% |
| O=C1N(Cc2ccc(F)cc2)CCCC12CCN(C1CCSCC1)C2 (centres undefined) | -0.8017% |
| CC(C)c1nn(C)c(N(C)C)c1CNC1CCC(O)CC1 (centres undefined) | 13.16% |
| Cc1cc(C(=O)Nc2cnn(CC(=O)NC3CCCC3)c2)c(C)s1 | 2.888% |
| CC(=O)N1CC2(CCN(C(=O)C3CC3)CC2)c2cc(C)ccc21 | -2.981% |
| CC1CNC(=O)CCN1Cc1cc(O)c2cccc(F)c2n1 (centres undefined) | -25.66% |
| CN1CCC2(CC1)CN(Cc1ccc(C3CCCCO3)o1)CCCN2C (centres undefined) | 6.017% |
| C=C(C)CN1CCCC1c1nc(Cc2ccc(F)cc2)no1 (centres undefined) | 3.064% |
| COCCCNc1cc(C(=O)N2CCOCC2)ccc1C | 15.11% |
| CN1CCC(c2cc(C(F)(F)F)n3ccnc3n2)CC1 | 137.1% |
| N[C@H]1CN(S(=O)(=O)c2ccccc2)C[C@@H]1C1CC1 | -7.486% |
| Cc1cnc(C)c(N2CCCC(CO)(Cc3ccccc3C)C2)n1 (centres undefined) | -4.771% |
| CN1CCN(C2CCN(CCOc3ccc(C#N)cc3)CC2)C1=O | 102.1% |

| SMILES | Percent Effect |
| --- | --- |
| CC(C)OC(=O)CCNC(=O)Nc1cccc2ncccc12 | -2.669% |
| COc1ccc(-c2cn(CCSc3ncn[nH]3)nn2)cn1 | 4.594% |
| CCc1nc(CN(C)C2CCN(Cc3nnc(C4CCC4)o3)C2)no1 (centres undefined) | 110.6% |
| CCOc1ncccc1CNC(=O)CN1CCCCCC1=O | -62.17% |
| O=C(O)C1(Cc2cc(-c3ccc(F)cc3F)no2)CCOCC1 | -11.85% |
| Cc1nc2c(c(NC(C)C)n1)CCN(C(=O)c1ccno1)CC2.O=C(O)C(F)(F)F | -9.631% |
| Cc1c[nH]nc1C1CCCN1Cc1nccn1C.O=CO (centres undefined) | 95.89% |
| COCCN1CCN(Cc2c(C)noc2C)Cc2ccc(C)nc21.O=C(O)C(F)(F)F.O=C(O)C(F)(F)F | -3.796% |
| CCC(O)CN1CCN(C(=O)c2sccc2C2CC2)CC1 (centres undefined) | 131.2% |
| Cc1ccc(C(=O)NCCN2CCOCC2)cc1N(C)S(C)(=O)=O | -26.4% |
| CC(C)(C)C(=O)CN1Cc2ccccc2NCCC1=O | 87.13% |
| COc1nc(C)c(C(=O)NCc2cc(N3CCOCC3)ncn2)s1 | -8.084% |
| CN(C)CCn1ccc2ccc(NC(=O)c3ccncc3F)cc21 | -14.36% |
| CCC(CC)C(CNC(=O)Nc1cnn(CCOC)c1)N(C)C (centres undefined) | -1.824% |
| COc1ccc(-c2cnc3n2CCNC32CCN(S(C)(=O)=O)CC2)cc1 | -5.963% |
| Cn1cc(CN2CC[C@H]3OCC[C@@H](C(=O)N4CCCCO4)[C@@H]3C2)cn1 | 16.39% |
| O=C(CCCc1cn[nH]c1)N1CCOCC(O)C1 (centres undefined) | -4.397% |
| CNC(=O)C1(c2cnccn2)CCCN1C(=O)c1ccccc1C (centres undefined) | 116.1% |
| CC(=O)N1CCC2(CC1)COC(COCc1ccccn1)C2.O=C(O)C(F)(F)F (centres undefined) | -3.959% |
| COc1ccccc1OCC(=O)Nc1ncccc1C | -10% |
| CCOc1ncccc1NC(=O)N1CCc2ccccc2C1 | -0.7073% |
| O=C(NCc1cccs1)c1nc2c(o1)CN(C(=O)c1cccnc1)C2.O=C(O)C(F)(F)F | 7.988% |
| CCc1cnc(N2C[C@H]3C[C@H](C(=O)N4CCOCC4)[C@@H](C2)O3)nc1.O=C(O)C(F)(F)F | 104.4% |
| Cc1nn(C)c(C)c1C1CCCN1C(=O)c1ccc(CN(C)C)cc1 (centres undefined) | 0.5484% |
| CC(c1ncc(C(C)(C)C)o1)N1CCN(Cc2ccc(Cl)s2)CC1 (centres undefined) | -10.01% |
| O=C(O)C(F)(F)F.O=c1ccc2c([nH]1)CCC(NCc1ccc(F)cc1)C2 (centres undefined) | 112.4% |
